ATXN2 expr inh = ATXN2 expression inhibition; HEK-293 ATXN2-luciferase reporter, luminescence, 24 h; 360,000 tested, 0.72% active; Potency, µM (top dose mostly 57 µM), without a hit: top-dose activity change, negative = inhibition, hits mostly inhibitors; note: % is set by controls: 0 for no effect and ±100 for the full control effect; nearly all actives have a fitted effect of over 55% in size
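qHTS (up to 57 uM final) was run with 24 h compound exposure of reporter cells at 37 °C. Each well was multiplexed: SteadyGlo luminescence measured ATXN2-luciferase expression after a fluorogenic Gly-Phe-AFC viability readout (25 uM final).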
Nrf2 activator = Nrf2 pathway activation | 410,000 tested, 0.31% active | AREc32 ARE-luciferase reporter (MCF7-derived line), luminescence, 24 h | Potency, µM (doses to about 46.1 µM), inactives show top-dose activation, hits mostly activators; note: % of control where 0% means no effect; nearly all actives have a fitted effect of over 65% in size
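Nrf2 activation is followed as ARE-luciferase induction in the AREc32 line after one day of compound treatment; luminescence is read with Steady-Glo.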
S2 tox = viability counter-screen for ATXN expression inhibitors. 400,000 tested, 0.49% active. S2 cells (HEK-293 line with an ATXN2-luciferase reporter) viability, CellTiter-Fluor protease fluorescence, 24 h. Potency, µM (highest dose often 56.7 µM), usual class: cytotoxic; note: nearly all actives have a fitted effect of over 40% in size
Nrf2 block = Nrf2 pathway inhibition. 360,000 tested, 2.1% active. A549 ARE-Fluc reporter, luciferase luminescence, 18-24 h. AID 504444. Potency, µM (highest dose often 46 µM), without a hit: at the top dose activity change, negative = inhibition, most hits filed as inhibitors; note: % is set by controls: 0 for no effect and ±100 for the full control effect; nearly all actives have a fitted effect of over 60% in size
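A549 ARE_Fluc cells (5000/well, 5% FBS OPTI-MEM) pre-incubated 2 h, then treated with compounds 18-24 h at 37C/5% CO2 in concentration-response. CellTiter-Fluor viability read first; BugLite luciferase luminescence after 15 min at room temperature gives Nrf2 activity.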
A549 tox-1 = kills or reduces viability of A549 cells in Nrf2 counter-screen; A549 ARE-Fluc cells, CellTiter-Fluor viability, 18-24 h; Potency, µM (highest dose often 46 µM), for inactives: at the highest dose activity change, negative = cytotoxicity, actives largely listed as inhibitors; 390,000 tested, 0.16% active; note: % is set by controls: 0 for no effect and ±100 for the full control effect
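A549 ARE_Fluc cells in 5% FBS OPTI-MEM were exposed to compounds in concentration-response for 18-24 h at 37 deg C. Viability was read by CellTiter-Fluor fluorescence (Ex 405/Em 525) after 30 min, before the luciferase read.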
FLuc counter 3 = counter-screen for Nrf2 inhibitors: firefly luciferase enzyme inhibition. AID 720522. 1,400 tested, 4% active. Potency, µM (series often up to 57.5 µM), for the others: at the top dose activity change, negative = inhibition, usual class: inhibitors. purified firefly luciferase, luminescence inhibition. shares compounds with Nrf2 block; note: % is set by controls: 0 for no effect and ±100 for the full control effect; nearly all actives have a fitted effect of over 65% in size
Target sequence (P08659 whole entry, looked up): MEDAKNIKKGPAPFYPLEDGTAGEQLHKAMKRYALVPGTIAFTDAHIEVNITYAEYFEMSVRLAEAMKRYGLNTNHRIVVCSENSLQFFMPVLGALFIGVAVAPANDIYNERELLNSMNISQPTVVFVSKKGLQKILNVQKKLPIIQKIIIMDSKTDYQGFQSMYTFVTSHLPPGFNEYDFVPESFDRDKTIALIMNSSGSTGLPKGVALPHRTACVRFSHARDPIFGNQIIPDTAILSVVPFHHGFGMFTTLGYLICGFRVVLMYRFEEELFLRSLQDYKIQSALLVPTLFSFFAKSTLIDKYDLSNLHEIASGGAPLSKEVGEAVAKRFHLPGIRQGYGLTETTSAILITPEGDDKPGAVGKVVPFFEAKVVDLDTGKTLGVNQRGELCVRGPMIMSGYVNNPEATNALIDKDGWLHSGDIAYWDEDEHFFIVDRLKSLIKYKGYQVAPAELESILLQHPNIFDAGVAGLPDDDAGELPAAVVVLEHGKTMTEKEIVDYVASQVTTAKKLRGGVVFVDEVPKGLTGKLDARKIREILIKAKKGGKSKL
A549 tox-2 = A549 cytotoxicity, Nrf2 inhibitor counterscreen | A549 ARE-Fluc cells, cytotoxicity counterscreen | 1,400 tested, 2% active | Potency, µM (highest dose often 46.1 µM), inactives show top-dose activity change, negative = cytotoxicity, hits mostly inhibitors | AID 720523 | shares compounds with Nrf2 block;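 note: cells exposed to compounds for 18 to 24 hours; % is set by controls: 0 for no effect and ±100 for the full control effect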
Nrf2 ARE inh = confirmation of Nrf2 inhibitors in A549 ARE reporter cells; shares compounds with Nrf2 block; A549 ARE-firefly luciferase reporter, luminescence; Potency, µM (top dose mostly 46.1 µM), without a hit: at the highest dose activity change, negative = inhibition, most hits filed as inhibitors; 1,400 tested, 74% active; AID 720524; note: % is set by controls: 0 for no effect and ±100 for the full control effect; nearly all actives have a fitted effect of over 65% in size
* marks the source's active call; other numbers are inactive results; i = inactive; ? = inconclusive; / = not tested or not shown; ! = repeats disagree; [ ] = dose if it differs, or a comment. The list is not random: actives were taken first. Their share in the collection is about 2.9%. Calls come from the whole dose curve; as a rule, active = well fitted curve in the direction sought with a large enough effect; inconclusive = small, poorly fitted or top-dose-only effect, or another doubt; inactive = no such curve, though single readings can be large; an effect the other way counts as inactive or inconclusive. Potency is the fitted concentration of half-maximal effect.

SMILES | ATXN2 expr inh | Nrf2 activator | S2 tox | Nrf2 block | A549 tox-1 | FLuc counter 3 | A549 tox-2 | Nrf2 ARE inh
Cc1ccc2c(c1)S/C(=C/c1ccc[n+](CCO)c1)N2C | ? | 5.4% | ? | 1.16µM* | -17.0% | 1.7% | -20.5% | 5.8µM*
Cc1c(Cl)cccc1NC(=O)Cn1cc(C(=O)C2CCCCC2)c2ccccc21 | / | 0.3% | / | 2.91µM* | -20.5% | 0.0% | -15.5% | /
Cc1ccccc1C(=O)NC(C)c1nnc2n1CCN(Cc1ccccc1F)CC2 (stereo unspecified) | / | / | i | / | / | / | / | /
COc1cc(/C=C(/C#N)c2ccc(C)cc2)ccc1Oc1ccc([N+](=O)[O-])cn1 | -17.4% | 0.3% | i | 2.91µM* | -1.9% | -11.6% | 3.4% | ?
COC(=O)c1ccc(OC)c(CN2C(=O)N(c3ccc(C(C)=O)cc3)S(=O)(=O)c3ccccc32)c1 | -9.4% | -1.1% | i | / | ? | / | / | /
COc1ccc(C2C3=C(CC(C)(C)CC3=O)Oc3ncn(Cc4ccco4)c(=N)c32)cc1 (stereo unspecified) | -15.4% | 9.0% | i | 9.2µM* | ? | 2.5% | -9.3% | 8.8%
CC(=O)OCC(=O)C1(O)CCC2C3CCC4=CC(=O)C=CC4(C)C3C(O)CC21C (stereo unspecified) | -4.5% | -0.2% | i | 0.0291µM* | -1.3% | 1.4% | -5.6% | 0.058µM*
O=C(NCc1cccnc1)c1ccc([N+](=O)[O-])cc1 | -7.5% | 0.0% | i | -5.9% | 1.3% | / | / | /
Cc1nc2c(-c3ccccc3)c(C)[nH]n2c(=O)c1Cc1ccc(Br)cc1 | / | -0.5% | / | 8.2µM* | ? | -1.8% | ? | 3.26µM*
COc1cccc(-c2nnc3n2N=C(C(C)(C)C)CS3)c1 | ? | -1.3% | i | 7.31µM* | -27.1% | -2.3% | ? | /
COc1ccc(CN2CCN(C(=O)c3ccc4c(c3)CCC4)CC2)cc1OC | -6.7% | -1.1% | i | -3.1% | 6.3% | / | / | /
COc1cc(NC(=O)c2ccc(-c3nc(COc4ccccc4)c(C)o3)cc2)cc(OC)c1 | / | 0.6% | / | 5.17µM* | -0.1% | -12.3% | -6.6% | 8.2µM*
O=c1[nH]c(CN2CCN(S(=O)(=O)/C=C/c3ccccc3)CC2)nc2ccccc12 | -11.5% | -0.6% | i | ? | -4.5% | / | / | /
CC1CCN(C(=O)CCC(=O)N2CC(C)Oc3ccccc32)CC1 (stereo unspecified) | 0.0% | -0.7% | i | -20.0% | -11.0% | / | / | /
CCN1/C(=C/c2ccc3cccc(C)c3[n+]2CC)Sc2ccccc21 | ? | -1.4% | ? | 2.59µM* | ? | 0.3% | ? | 2.06µM*
O=C(CSc1nnc(Cn2nnc3ccccc32)o1)N(Cc1ccc(Cl)cc1)c1ccccc1 | -33.9% | -0.1% | i | 5.8µM* | ? | -9.6% | -26.9% | 9.2µM*
OC[C@@H]1CN(Cc2ccccc2)C[C@H](n2cnc3c(NC4CC4)ncnc32)O1 | 5.8% | 0.1%[9.22 µM] | i | / | / | / | / | /
CN(CC(=O)Nc1ccccc1Br)c1ncnc2sccc12 | -25.9%[11.3 µM] | 0.3% | i | 9.2µM* | -8.4% | 3.7% | 1.4% | ?
O=S(=O)(c1ccccc1Cl)N1CCCC1c1nc(-c2ccc(Cl)cc2)no1 (stereo unspecified) | -19.9% | 2.0% | i | 5.8µM* | -15.4% | -7.6% | 9.9% | 13µM*
CC1(C)COCN1S(=O)(=O)c1ccc(C(=O)Nc2nnc(-c3ccc(Cl)s3)o2)cc1 | 7.94µM* | -0.9% | ? | 6.31µM* | ? | -14.7% | ? | 5.17µM*
CC(=O)N1CCN(c2ccc(NS(=O)(=O)c3ccc4c(c3)CC(=O)N4)cc2)CC1 | / | / | / | 21.5%[92.2 µM] | -0.3%[92.2 µM] | / | / | /
COc1cccc(CNC(=O)c2c(OC)cc(=O)n3c2CCN(C(=O)c2ccc(Cl)cc2)CC3)c1 | / | / | i | / | / | / | / | /
CCOc1ccc(C(=O)Nc2ccc(S(=O)(=O)N(Cc3ccccc3)c3ccccc3)cc2)cc1 | / | -1.1% | / | 2.06µM* | -10.1% | -0.9% | -0.7% | 1.64µM*
CCOc1ccc(Nc2nc3c(S(=O)(=O)c4ccc(C(C)C)cc4)nnn3c3ccsc23)cc1 | / | -0.2% | / | 16.7% | 7.4% | / | / | /
C=C(c1nc2ccccc2s1)C1Cc2cccc3c2N(CCC3)C1 (stereo unspecified) | / | / | / | / | / | 12µM* | -71.6% | 2.59µM*
SMILES | ATXN2 expr inh | Nrf2 activator | S2 tox | Nrf2 block | A549 tox-1 | FLuc counter 3 | A549 tox-2 | Nrf2 ARE inh
Brc1ccc(C[n+]2ccccc2)cc1 | -10.2% | 0.2% | i | 2.59µM* | -6.5% | -0.5% | -6.7% | 4.11µM*
O=C(Nc1ccc(Br)cc1)c1cccc(S(=O)(=O)Nc2cnc3ccccc3c2)c1 | -17.2% | 9.9% | i | 2.91µM* | ? | ? | -14.0% | 18.4µM*
COc1ccc(CNC(=O)c2ccc(Cl)c(S(=O)(=O)N3CCOCC3)c2)cc1OC | -26.8% | -0.6% | i | 1.3µM* | ? | 0.2% | 4.6% | /
COc1ccc(C)cc1NC(=O)C1CCC(CNS(=O)(=O)c2ccc3c(c2)CCCC(=O)N3)CC1 (stereo unspecified) | / | 0.6% | / | 7.31µM* | ? | 1.0% | 0.8% | 7.31µM*
CC12CCC(=O)C=C1CCC1C2CCC2(C)C1CCC2(O)C(=O)CO (stereo unspecified) | 1.1% | -0.3% | i | ? | -15.1% | / | / | /
Cc1ccc(CNC(=O)COCc2cc(-c3ccc4c(c3)OCO4)on2)cc1 | / | 2.9% | / | -5.0% | 0.5% | / | / | /
COC(=O)c1cc(CNC(=O)c2cccc(N(C)C)c2)cc(NC(=O)c2ccccc2Cl)c1 | / | / | i | / | / | / | / | /
COc1ccc([C@H]2C[C@H](n3cc(-c4ccc(F)cc4)nn3)[C@@H](O)CN2Cc2cccs2)cc1 | -14.3% | -0.2% | i | / | / | / | / | /
O=C(NCCc1ccc(F)cc1)c1ccc(Cl)c(S(=O)(=O)N2CCOCC2)c1 | -15.3% | -0.2% | ? | 8.2µM* | -9.2% | -11.7% | -8.2% | ?
O=C(Nc1ccccc1C(=O)OCc1cc(=O)n2ccsc2n1)c1cccc(F)c1 | / | -0.6% | / | / | 4.5% | / | / | /
COc1ccccc1CN(C)C(=O)c1cccc(S(=O)(=O)N2CCN(Cc3ccccc3)CC2)c1 | -5.1% | 2.2% | i | -12.3% | -0.8% | / | / | /
Cc1ccc(Nc2ncnc3c2nc2n3CCCC2)c(Br)c1 | / | -4.3% | / | ? | 16.8% | / | / | /
Cc1nc2c(-c3ccccc3)c(C)[nH]n2c(=O)c1Cc1ccc(C(C)C)cc1 | ? | -0.6% | i | 4.61µM* | ? | 3.5% | -21.2% | 5.8µM*
CCCCn1c2c(c(=N)c3c1CCC3)CCC2 | ? | -1.1% | i | 2.59µM* | -14.5% | -1.0% | -10.6% | 6.51µM*
